Compounds with a hit are over-represented: about 3.5% of the library has one in this group of screens.
GPR151 ag: activators of human GPR151, primary screen, cell-based, PathHunter beta-arrestin, luminescence. G-protein coupled receptor 151 (Homo sapiens), Q8TDV0. PathHunter beta-arrestin GPR151 cells. activation, % at 11.2 µM. 1% of 650,000 active; in the data active = activation above about 4.9%
TEAD-YAP block: TEAD-YAP interaction inhibition, primary screen, TEAD-YAP interaction inhibitor project, luminescence, HEK-TIYL cells; TEAD-Gal4/YAP UAS-luciferase luminescence; inhibition, % at 9.12 µM; 1.4% of 640,000 active; in the data active = inhibition above about 32%
MITF primary: MITF inhibitors, primary screen, biochemical, AlphaScreen, human; AID 1259374, 2018; 0.91% of 650,000 active; Microphthalmia-associated transcription factor (Homo sapiens), O75030; AlphaScreen MITF homodimerization, bead proximity signal; inhibition, % at 2.6 µM; in the data active = inhibition above about 50%
FBW7 act: FBW7 E3 ligase activators, primary screen, biochemical, AlphaScreen, human | normalized activity (activation), % at 26.1 µM | 0.13% of 650,000 active | AlphaScreen FBW7–phospho-cyclin E peptide binding, activator screen | F-box/WD repeat-containing protein 7 (Homo sapiens), Q969H0 | AID 1259310, 2017; in the data active = normalized activity above about 1.9%;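 also: purified mutant Fbw7 with reduced substrate affinity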
Target sequence (Q969H0 whole entry, looked up): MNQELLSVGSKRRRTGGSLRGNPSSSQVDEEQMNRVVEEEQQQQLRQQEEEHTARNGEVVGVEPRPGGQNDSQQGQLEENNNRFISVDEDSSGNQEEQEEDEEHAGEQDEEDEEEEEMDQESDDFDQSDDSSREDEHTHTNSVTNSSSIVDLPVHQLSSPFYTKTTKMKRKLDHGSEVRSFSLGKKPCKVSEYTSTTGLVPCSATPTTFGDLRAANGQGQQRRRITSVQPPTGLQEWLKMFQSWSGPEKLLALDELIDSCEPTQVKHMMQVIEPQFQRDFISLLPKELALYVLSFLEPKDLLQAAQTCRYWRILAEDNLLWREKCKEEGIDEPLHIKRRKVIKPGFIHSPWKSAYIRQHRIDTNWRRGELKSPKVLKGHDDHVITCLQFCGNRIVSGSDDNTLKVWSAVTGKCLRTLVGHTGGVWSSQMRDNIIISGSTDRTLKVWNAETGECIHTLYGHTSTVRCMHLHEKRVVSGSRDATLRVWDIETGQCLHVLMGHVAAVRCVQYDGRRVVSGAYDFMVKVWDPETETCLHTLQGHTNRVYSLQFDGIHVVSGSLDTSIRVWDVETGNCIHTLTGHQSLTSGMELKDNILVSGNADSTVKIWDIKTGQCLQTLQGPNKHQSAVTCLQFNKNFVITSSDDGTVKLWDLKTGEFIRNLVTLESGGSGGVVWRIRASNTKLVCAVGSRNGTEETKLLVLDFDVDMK
Numbers stand for hits.

Cn1cc(-c2ccc3cnc(Nc4ccc(-n5cnc(-c6ccccn6)n5)cc4)nc3c2)cn1 was read as GPR151 ag inactive, TEAD-YAP block 96, MITF primary inactive and FBW7 act inactive.
Screening COc1ccc(-c2nc(N)c3ncn(-c4ccsc4)c3n2)cn1 returned GPR151 ag inactive, TEAD-YAP block 62.4, MITF primary inactive and FBW7 act inactive.
For Cc1nc(N2CCCC(NC3CCOC3)CC2)nc2cc(S(C)(=O)=O)ccc12 (centres undefined) the results were GPR151 ag inactive, TEAD-YAP block inactive, MITF primary inactive and FBW7 act inactive.
CCN1CCN(C(CC(C)C)c2nnnn2Cc2ccc(F)cc2)CC1 (centres undefined) was read as GPR151 ag inactive, TEAD-YAP block 53, MITF primary inactive and FBW7 act inactive.
For CCOC(=O)C1CCCN(S(=O)(=O)c2cc(C(=O)Nc3ccc(CC)cc3)ccc2F)C1 (centres undefined) the results were GPR151 ag inactive, TEAD-YAP block inactive, MITF primary inactive and FBW7 act inactive.
Screening CC(=N/NC(=O)c1ccc(C)cc1)/C(C)=N/O returned GPR151 ag inactive, TEAD-YAP block 71.0, MITF primary inactive and FBW7 act inactive.
For COc1cccc(C(=O)Nn2c(=S)[nH]c3ccccc3c2=O)c1 the results were GPR151 ag inactive, TEAD-YAP block 40.1, MITF primary inactive and FBW7 act inactive.
`O=C(O)c1ccc2c(c1)C1C=CCC1C(c1cccc([N+](=O)[O-])c1)N2` (centres undefined) gave GPR151 ag inactive, TEAD-YAP block inactive, MITF primary 82.5 and FBW7 act inactive.
Screening C#CCN(CC#C)c1ccc(Cl)cc1 returned GPR151 ag inactive, TEAD-YAP block inactive, MITF primary inactive and FBW7 act inactive.
`Cc1cc(C)c2c(c1)Cc1cc3ccccc3nc1-2` gave GPR151 ag inactive, TEAD-YAP block inactive, MITF primary inactive and FBW7 act inactive.
Cc1ccc(Cl)c(NC(=O)C2CCN(c3nc(C)cc(C)n3)CC2)c1 was read as GPR151 ag inactive, TEAD-YAP block inactive, MITF primary inactive and FBW7 act inactive.
`O=C(CCCOc1ccccc1)Nc1cccc(Br)c1` gave GPR151 ag inactive, TEAD-YAP block inactive, MITF primary inactive and FBW7 act inactive.
`Cc1cc2nc3ccc(N(C)C)cc3nc2cc1N` gave GPR151 ag inactive, TEAD-YAP block 32.4, MITF primary 57.8 and FBW7 act inactive.
Screening CCSCCOC(=O)C1=C(C)NC2=C(C(=O)C(C(=O)OC)C(C)C2)C1c1cc(OC)c(O)c([N+](=O)[O-])c1 (centres undefined) returned GPR151 ag inactive, TEAD-YAP block inactive, MITF primary inactive and FBW7 act inactive.
`COc1ccc(C(=O)/C(=C\c2ccc(C)o2)c2nc3ccccc3o2)cc1` gave GPR151 ag inactive, TEAD-YAP block 37.8, MITF primary inactive and FBW7 act inactive.
CN=c1scc(-c2cccs2)n1/N=C/c1ccc(O)c(O)c1O was read as GPR151 ag inactive, TEAD-YAP block 71, MITF primary inactive and FBW7 act inactive.
`CCCn1cc(NC(=O)c2cc(-c3ccccc3OCc3ccccc3)no2)cn1` gave GPR151 ag inactive, TEAD-YAP block 43, MITF primary inactive and FBW7 act inactive.
For CCN(CC)C(=O)c1ccc2nc(NC(=O)c3cccs3)sc2c1 the results were GPR151 ag inactive, TEAD-YAP block 88, MITF primary inactive and FBW7 act inactive.
For CN(C)c1ccc(Nc2nc(-c3cccs3)cs2)cc1 the results were GPR151 ag inactive, TEAD-YAP block 70, MITF primary inactive and FBW7 act inactive.
COc1ccc(C(=O)Nn2c(SCC(=O)NCCc3ccc(OC)c(OC)c3)nc3ccccc3c2=O)cc1 was read as GPR151 ag inactive, TEAD-YAP block 78.2, MITF primary inactive and FBW7 act inactive.
`CCOC(=O)C1CCN(C(C)C(=O)N2CCCc3c2c(=O)oc2ccc(O)cc32)CC1` (centres undefined) gave GPR151 ag inactive, TEAD-YAP block inactive, MITF primary inactive and FBW7 act inactive.
`O=C(N/N=C/c1ccc(O)cc1O)c1cc2ccccc2cc1O` gave GPR151 ag inactive, TEAD-YAP block 67.0, MITF primary inactive and FBW7 act inactive.
Screening CN(C)c1ccc(/C=C2\C(=O)NC(=O)N(C(C)(C)C)C2=O)cc1[N+](=O)[O-] returned GPR151 ag inactive, TEAD-YAP block inactive, MITF primary inactive and FBW7 act inactive.
COc1ccc(C=C2C(=O)NC(=S)NC2=O)cc1OCc1ccc(Cl)cc1 was read as GPR151 ag inactive, TEAD-YAP block inactive, MITF primary inactive and FBW7 act inactive.
Screening COc1ccc2c(=O)cc(-c3ccccc3)oc2c1 returned GPR151 ag inactive, TEAD-YAP block inactive, MITF primary inactive and FBW7 act inactive.
Cc1ccccc1NCc1nc2ccccc2n1Cc1ccccc1 was read as GPR151 ag inactive, TEAD-YAP block inactive, MITF primary inactive and FBW7 act inactive.
For Cc1cccc(C)c1OCC(=O)N/N=C/c1cn(C)c2ccccc12 the results were GPR151 ag inactive, TEAD-YAP block 51, MITF primary inactive and FBW7 act inactive.
Screening COc1cccc(-c2ccnc(-n3ncc(C(=O)NCc4ccccn4)c3C3CC3)n2)c1 returned GPR151 ag inactive, TEAD-YAP block inactive, MITF primary inactive and FBW7 act inactive.
`COc1ccccc1NC(=O)CN1CCC(c2nc3ccc(C)cc3[nH]2)CC1` gave GPR151 ag inactive, TEAD-YAP block inactive, MITF primary inactive and FBW7 act inactive.
`CCCc1nc(N)c(C#N)c(-c2ccccc2)c1C` gave GPR151 ag inactive, TEAD-YAP block inactive, MITF primary inactive and FBW7 act inactive.
Screening O=C(CN1CCCc2ccccc21)N/N=C/c1ccc(Cl)cc1 returned GPR151 ag inactive, TEAD-YAP block 36, MITF primary inactive and FBW7 act inactive.
For N#CC(C#N)=NNc1ccc2c(c1)OCO2 the results were GPR151 ag inactive, TEAD-YAP block 39.3, MITF primary inactive and FBW7 act inactive.
COc1cccc(-c2cn3cc(-c4ccc(F)cc4)nc3n2C)c1 was read as GPR151 ag inactive, TEAD-YAP block 70, MITF primary inactive and FBW7 act inactive.
Screening CCc1ccc(NC(=O)CSc2nnnn2-c2ccc(C(C)=O)cc2)cc1 returned GPR151 ag inactive, TEAD-YAP block inactive, MITF primary inactive and FBW7 act inactive.
For COc1cccc(N2CCN(c3c4c(nc5nncn35)CCC4)CC2)c1 the results were GPR151 ag inactive, TEAD-YAP block 37, MITF primary inactive and FBW7 act inactive.
`CCC(=O)n1cc(C=O)c2ccccc21` gave GPR151 ag inactive, TEAD-YAP block inactive, MITF primary inactive and FBW7 act inactive.
COc1ccc(CCn2c(C)c(C(C)=O)c3cc(OC(=O)c4cccc(Cl)c4)ccc32)cc1OC was read as GPR151 ag inactive, TEAD-YAP block inactive, MITF primary inactive and FBW7 act inactive.
Screening COc1ccc(N(Cc2ccccc2)C(=O)c2nc(S(C)(=O)=O)ncc2Cl)cc1 returned GPR151 ag inactive, TEAD-YAP block 98.4, MITF primary inactive and FBW7 act inactive.

High-throughput results deposited in PubChem BioAssay by The Scripps Research Institute Molecular Screening Center.
